# Test results published in PubChem BioAssay AID862 (The Scripps Research Institute Molecular Screening Center, 2007).
# Out of some 190,000 compounds screened, about 1,700 (0.89%) were called active. The sample holds actives, similar compounds and a random draw of the others, so the mix is not that of the screen. Values without a mark were called inactive.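 How the source made its calls: active means inhibition above the mean inhibition across all screened compounds plus 3 SD (cut at about 44% in these data); inactive means the rest.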
# Assay: blockers of STAT3 transcriptional signaling – U3A cells, luciferase, luminescence, MLSCN library, primary screen (AID 862);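 further: 0% = DMSO only wells and 100% = 100 µM nifuroxazide control wells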
# Conditions: IL-6 STAT3-luciferase reporter, at 5.5 µM, stronger effect = higher value, host cell line lacks STAT1
row,Structure (SMILES),inhibition
1,O=C(NCCc1ccccc1)c1ccc(OCCOc2ccccc2)cc1,-1.4%
2,CC(C)(C)NCCCOc1ccc(Cl)cc1C(C)(C)C,-0.4%
3,CC(C)C[C@@H](N)c1nnc(SCC(=O)c2ccc(Cl)cc2)o1,53.4% (active)
4,COc1cc(NS(=O)(=O)c2ccc(NC(C)=O)cc2)cc(OC)c1,38%
5,CCCCOc1ccc(-c2nnc(-c3ccco3)o2)cc1,51.7% (active)
6,O=C(COC(=O)C1CC2C=CC1C2)Nc1ccccc1 (stereo unspecified),1%
7,O=C(O)CCc1nc2cc(Cl)ccc2n(Cc2ccccc2)c1=O,2.8%
8,Brc1ccc(-c2csc(N/N=C/c3ccc4c(c3)OCO4)n2)cc1,5%
9,CCC(=O)Oc1cccc(C(=O)Nc2ccc(-c3nnc(-c4ccco4)o3)cc2)c1,11.2%
10,NC(=O)COC(=O)/C=C/c1ccc2ccccc2n1,-0.2%
11,Cc1cccc(C(=O)Nc2ccccc2C(=O)NCc2cccnc2)c1,10.3%
12,O=C(c1ccc(F)cc1)c1cn(Cc2ccc(F)cc2)c2cc3c(cc2c1=O)OCCO3,4.1%
13,O=S(=O)(NC1CC1)c1ccc2c3c(cccc13)CC2,11.9%
14,COc1cccc(C(=O)Nc2cccnc2)c1OC,2.9%
15,CCCCCCn1c(CN2CCCCC2)nc2c1c(=O)n(C)c(=O)n2C,-8.1%
16,CN(C)S(=O)(=O)c1ccc(NC(=O)COC(=O)c2n[nH]c3ccccc23)cc1,49.3% (active)

row,Structure (SMILES),inhibition
1,COc1cc(N=Cc2c(O)[nH]c3ccccc23)cc(OC)c1OC,56% (active)
2,O=C(CN1C2=NCCN2c2ccccc21)c1cccs1,0%
3,O=C(Nc1ccc2nccnc2c1)c1ccco1,14.3%
4,CCOc1cc(NC(=O)c2ccccn2)c(OCC)cc1NC(=O)c1ccc(OC)cc1,13.8%
5,CN(c1ccccc1)c1nc(N)c([N+](=O)[O-])c(NCc2ccco2)n1,-0.4%
6,CCOc1cccc(/C=N/N2C(=O)CSC2=S)c1O,2.5%
7,O=C(NC(Nc1nc2ccc([N+](=O)[O-])cc2s1)(C(F)(F)F)C(F)(F)F)c1ccccc1,92.4% (active)
8,O=C(NCC1COc2ccccc2O1)C1(c2ccccc2)CCCC1 (stereo unspecified),9.6%
9,C/C(=N\NC(=O)CNC(=O)C(c1ccccc1)c1ccccc1)c1ccc(C)cc1,-6.9%
10,Cc1noc(C)c1/C=N/Nc1ccc2ccccc2n1,-21.3%
11,O=C(Nc1ccn(Cc2ccc(F)cc2)n1)c1ccncc1,22.9%
12,O=c1c2ccccc2nc2n1C(CSc1ccc(F)cc1)CN2 (stereo unspecified),-2.2%
13,COc1ccc(-n2ncc3c(N4CCCc5ccccc54)ncnc32)cc1,30.9%
14,CCCCCC(=O)Nc1ccc(-c2cn3cccnc3n2)cc1,11.1%
15,O=C(Nc1nc(-c2ccncc2)cs1)C1COc2ccccc2O1 (stereo unspecified),22.6%
